Fam108B counter: counter-screen for RBBP9 inhibitors: inhibitors of mouse Fam108B; recombinant Fam108B, FP-Rh probe fluorescence polarization; inhibition, % at 9.51 µM; 300,000 tested, 0.33% active;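 active means inhibition above the screen mean inhibition plus 3 SD, computed separately per campaign, cut at about 18% in these data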;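 further: inhibitors lower polarization as less probe binds the enzyme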
GSTO1 inh: blocks human GSTO1 in RBBP9 counter-screen | P78417 | recombinant GSTO1, activity-based probe fluorescence polarization | inhibition, % at 5.96 µM | 300,000 tested, 1.1% active | AID 1974;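 active means inhibition above the campaign mean inhibition plus 3 SD, cut at about 35% in these data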;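 further: 0% = GSTO1-1 with DMSO and 100% = wells lacking GSTO1-1 enzyme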
PAD4 inh: inhibitors of human PAD4; inhibition, % at 6.36 µM; recombinant PAD4, RCA probe fluorescence polarization; 330,000 tested, 0.41% active; Q9UM07;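 active means percent inhibition above a cutoff equal to the mean of all tested compounds plus 3 SD, cut at about 15% in these data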;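 further: 0% = PAD4 with RCA probe and DMSO and 100% = probe without PAD4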
Target sequence (Q9UM07 whole entry, looked up): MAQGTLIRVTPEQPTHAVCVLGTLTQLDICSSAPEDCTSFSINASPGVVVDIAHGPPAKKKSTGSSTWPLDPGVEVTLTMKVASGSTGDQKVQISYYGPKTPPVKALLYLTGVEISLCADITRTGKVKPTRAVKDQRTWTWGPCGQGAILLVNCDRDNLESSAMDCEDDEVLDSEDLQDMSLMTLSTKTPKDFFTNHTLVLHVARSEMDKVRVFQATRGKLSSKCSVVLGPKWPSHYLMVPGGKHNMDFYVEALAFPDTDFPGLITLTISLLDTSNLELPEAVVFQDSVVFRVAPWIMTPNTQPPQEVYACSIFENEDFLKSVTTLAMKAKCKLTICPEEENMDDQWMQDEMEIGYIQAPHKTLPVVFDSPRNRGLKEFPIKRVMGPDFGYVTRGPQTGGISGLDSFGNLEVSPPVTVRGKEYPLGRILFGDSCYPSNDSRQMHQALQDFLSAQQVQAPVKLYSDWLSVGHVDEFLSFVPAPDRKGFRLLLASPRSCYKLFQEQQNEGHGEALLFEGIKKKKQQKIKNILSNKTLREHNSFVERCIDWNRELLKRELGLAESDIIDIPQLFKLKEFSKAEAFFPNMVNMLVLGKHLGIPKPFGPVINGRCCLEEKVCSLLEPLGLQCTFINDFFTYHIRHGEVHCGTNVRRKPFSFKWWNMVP
LYPLA2 counter: counter-screen for PME1 inhibitors: inhibitors of human LYPLA2 | AID 2177 | inhibition, % at 5.9 µM | 320,000 tested, 0.38% active | recombinant LYPLA2, FP-Rh probe fluorescence polarization | O95372;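 active means inhibition above the screen-wide mean plus 3 SD, limit set per campaign, cut at about 26% in these data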;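 further: 0% = LYPLA2 with DMSO and 100% = wells lacking LYPLA2 enzyme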
LYPLA1 counter: blocks human lysophospholipase 1, a PME1 counter-screen; 320,000 tested, 0.16% active; O75608; inhibition, % at 5.9 µM; recombinant LYPLA1, FP-Rh probe fluorescence polarization;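 active means inhibition above the mean of all tested compounds plus 3 SD, set per campaign, cut at about 14% in these data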;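 further: inhibitors block serine hydrolase probe labeling of LYPLA1 so polarization falls; 0% = enzyme with DMSO and 100% = wells lacking LYPLA1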
PME-1 primary: PME-1 (human) inhibition; 320,000 tested, 0.53% active; Q9Y570; inhibition, % at 5.9 µM; recombinant PME-1, FP-Rh probe fluorescence polarization; AID 2130;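 active means inhibition above the campaign mean of all compounds plus 3 SD, cut at about 26% in these data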;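 further: competitive labeling of PME-1 active site by serine hydrolase directed probe; 0% = PME-1 with DMSO and 100% = wells lacking PME-1 enzyme; inhibitors block probe labeling so polarization falls and inhibition rises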
GSTO1 inh conf: confirmation of human GSTO1 inhibitors; inhibition, % at 5.96 µM; AID 2176; recombinant GSTO1, probe fluorescence polarization; shares compounds with GSTO1 inh; 2,400 tested, 54% active;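 active means inhibition above the primary screen's cutoff, its mean inhibition plus 3 SD, cut at about 35% in these data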;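 further: loss of polarization as inhibitors block binding of rhodamine sulfonate ester activity probe; 0% = GSTO1 with DMSO and 100% = wells lacking GSTO1 enzyme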
GSTO1 recomb ABPP: GSTO1 (human) inhibition by gel ABPP | 130 tested, 30% active | recombinant GSTO1, gel ABPP SE-Rh probe fluorescence | shares compounds with GSTO1 inh | inhibition, % at 1 µM;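 active means inhibition of the enzyme GSTO1 above about 75%, limit read from the data; inactive means inhibition below that limit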
* = called active by the depositor; · = not tested or not shown. Compounds with a hit are over-represented: about 1.8% of the library has one in this group of screens.

SMILES | Fam108B counter | GSTO1 inh | PAD4 inh | LYPLA2 counter | LYPLA1 counter | PME-1 primary | GSTO1 inh conf | others
Cc1cccc(NC(=O)CN2C(=O)S/C(=C\C(=O)Nc3ccc(Cl)cc3)C2=O)c1 | -12 | 8 | 3 | 1 | -1 | -4 | ·
COc1ccc(CN(CCC(c2ccccc2)c2ccc(OC(C)C)cc2)C(=O)CCl)cc1OC (centres undefined) | -3 | 78* | 11 | 15 | -1 | -4 | 90* | GSTO1 recomb ABPP=90*
CCN(CC(=O)Nc1ccc(OC)cc1)C(=O)C1CCN(C(=O)c2ccc(Cl)cc2)CC1 | · | · | -2 | 5 | -1 | -1 | ·
COc1ccc2nc(NNC(=O)c3cc(=O)c4ccccc4o3)sc2c1 | 1 | 23 | -1 | -2 | -4 | 7 | ·
C[C@H](NC(=O)c1ccco1)C(=O)N1CCN(c2ccc(C(F)(F)F)cn2)CC1 | · | · | 0 | · | · | · | ·
Cc1ccc(S(=O)(=O)Nc2ccc(O)c3cccnc23)cc1 | -4 | 50* | 6 | 2 | 0 | 1 | 0
Cc1ccc(S(=O)(=O)c2nc(S(C)(=O)=O)sc2N2CCC3(CC2)OCCO3)cc1 | 3 | 63* | 4 | 5 | 4 | 5 | 5
O=C(CSc1nc2ccccc2o1)N/N=C/c1ccc(O)c(O)c1 | 1 | 57* | 2 | -4 | -5 | -3 | 11
COCC(C)NC(=O)c1cc(-c2ccc(OC)c(OC)c2)on1 (centres undefined) | 2 | 53* | -1 | 5 | -1 | -3 | 4
CC(C)(C)c1cc[n+](C2=C([O-])c3ccccc3C(=O)/C2=N\S(=O)(=O)c2cccs2)cc1 | 7 | 80* | 2 | -4 | -1 | 10 | 89*
C=CCN(CC=C)C(=O)C(=O)c1ccn(-c2c(C)csc2C(=O)OC)c1 | -1 | -1 | 1 | 7 | -1 | 0 | ·
CN(C)C(=O)c1cc(C(=O)c2ccccc2)c[nH]1 | 3 | 67* | 2 | 1 | 2 | -2 | 2
C/C(Cl)=C\Cn1c(N2CCCC2)nc2c1c(=O)n(C)c(=O)n2C | -7 | -5 | -5 | 0 | 0 | -2 | ·
COc1ccc(NC(=O)C(OC(=O)c2ccc([N+](=O)[O-])o2)c2ccccc2)cc1Cl (centres undefined) | 8 | 50* | -12 | -6 | -1 | -3 | 10
O=C(CCl)N1CCN(S(=O)(=O)c2ccc3ccccc3c2)CC1 | -1 | 87* | 0 | 16 | 4 | 4 | 94* | GSTO1 recomb ABPP=88*
Cn1nc(C(=O)NNC(=O)CCOc2ccc(C(C)(C)C)cc2)c2ccccc2c1=O | · | · | -1 | 8 | 5 | 1 | ·
O=C1CC(N(O)c2ccccc2)C(=O)N1c1ccc(Cl)c(Cl)c1 (centres undefined) | -2 | 63* | 17* | 11 | 2 | 22 | 5
COc1ccc(-n2nc3c(c2NC(=O)CCl)CSC3)cc1 | -4 | 88* | -2 | 0 | 2 | -1 | 92*
Cc1ccc2nc(-c3ccc(O)c(O)c3)cn2c1 | 0 | 58* | -4 | -4 | -6 | -4 | 11
N#C/C(=C(/O)CCl)c1nc2ccccc2[nH]1 | 5 | 84* | -3 | -7 | -2 | 7 | 94*
Cc1ccc(-c2nc3c(Cl)cc(Cl)cc3c(=O)n2O)cc1 | 8 | 0 | -12 | -6 | -2 | 3 | ·
Nc1nc(-c2ccco2)c(-c2ccco2)s1 | 14 | 22 | -3 | -2 | -3 | 1 | ·
CCOc1ccccc1C1C(C#N)=C(N)N(N(C)C)C2=C1C(=O)CCC2 (centres undefined) | 3 | 3 | 7 | -7 | 2 | 7 | ·
O=C(CCCN1C(=O)c2cccc3cccc(c23)C1=O)NCc1ccco1 | 1 | 1 | -3 | 0 | -2 | 8 | ·
CCCCn1c(NC(=O)c2ccc(Br)o2)c(S(=O)(=O)c2ccccc2)c2nc3ccccc3nc21 | 8 | 58* | -12 | -2 | -3 | 5 | 67*
Cc1ccc(S(=O)(=O)N(C)C)cc1NC(=O)COC(=O)C1CC(=O)N(c2ccc3c(c2)OCCO3)C1 (centres undefined) | -2 | 13 | 4 | 7 | 2 | 4 | ·
CN(C)S(=O)(=O)c1ccc(C(=O)NCCC(=O)N2CCCC2)cc1 | -6 | 2 | -4 | 2 | 1 | 0 | ·
Cc1ccccc1N(Cc1cc(=O)[nH]c2ccccc12)C(=O)CCl | -1 | 74* | 3 | -6 | -6 | 3 | 75* | GSTO1 recomb ABPP=21

Bioassay records from PubChem BioAssay.
